Holding throughout (experiment): peptide microarray binding signal (635 nm), min-max normalized on array (fraction of array maximum); higher = stronger binding
Assay [1] addresses T1, HaloTag-ATRX ADD domain (163-292).
T1 chain: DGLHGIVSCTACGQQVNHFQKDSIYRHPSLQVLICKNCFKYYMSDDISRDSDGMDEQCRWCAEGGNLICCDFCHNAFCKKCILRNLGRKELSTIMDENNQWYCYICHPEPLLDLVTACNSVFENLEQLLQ
In short, it runs like this: (§1)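 Triplicate spots of histone 13-mer peptide–cellulose conjugates with a Cy3 tracer were printed on nitrocellulose and probed for 1 h at 4°C with biotin-labelled HaloTag reader fusions (10 nM to 1 μM) plus streptavidin-Alexa Fluor 647 or rabbit histone antibodies (1:10,000 to 1:2,000) plus anti-rabbit Alexa 647. An Axon GenePix 4000B read the 635 nm channel. Binding signal is the spot-triplicate mean intensity after min-max scaling within each library.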

Assay [2] concerns the target HaloTag-ING2 PHD (mouse Ing2 200-280). The method in brief:
as §1

The target of assay [3] is anti-H3K4me3 antibody ab8580. The method in brief:
as §1

For assay [4], the target named is anti-H3K9me3 antibody ab8898. The method in brief:
as §1

[5] abbreviates: peptide region: H3 30-42, peptide modifications: H3T32ph, binder concentration: 1:2,000 dilution.
[6] abbreviates: peptide region: H3 30-42, peptide modifications: H3T32ph, binder concentration: 1:10,000 dilution.
The mark [7] stands for this setting: peptide region: H3 30-42, peptide modifications: H3K37me3, binder concentration: 1:2,000 dilution.
Where [8] appears, read: peptide region: H3 30-42, peptide modifications: H3K37me3, binder concentration: 1:10,000 dilution.
The mark [9] stands for this setting: peptide region: H3 50-62, peptide modifications: H3K56me2 H3T58ph, binder concentration: 1:2,000 dilution.
Setting [10] is: peptide region: H3 50-62, peptide modifications: H3K56me2 H3T58ph, binder concentration: 1:10,000 dilution.
The mark [11] stands for this setting: peptide region: H3 30-42, peptide modifications: H3K37me1, binder concentration: 1:2,000 dilution.
Where [12] appears, read: peptide region: H3 30-42, peptide modifications: H3K37me1, binder concentration: 1:10,000 dilution.
[13] abbreviates: peptide region: H3 30-42, peptide modifications: H3K37ac, binder concentration: 1:2,000 dilution.
The mark [14] stands for this setting: peptide region: H3 30-42, peptide modifications: H3K37ac, binder concentration: 1:10,000 dilution.

± gives the standard deviation.

Regarding PATGGVKKPHRYR [H3 30-42 P A Tph G G V K K P H R Y R], the “peptide microarray binding signal” value in assay [1] (peptide region: H3 30-42, peptide modifications: H3T32ph, binder concentration: 50 nM) is 0.004984 ± 4.8e-05; in assay [1] (peptide region: H3 30-42, peptide modifications: H3T32ph, binder concentration: 500 nM) it was 0.0106 ± 0.00088; in assay [2] (peptide region: H3 30-42, peptide modifications: H3T32ph, binder concentration: 10 nM), 0.00812 ± 0.00079; in assay [2] (peptide region: H3 30-42, peptide modifications: H3T32ph, binder concentration: 100 nM), 0.0157 ± 0.0015; in assay [3] (setting [5]) it was 0.00115 ± 3.8e-05; in assay [3] (setting [6]), 0.001484 ± 1.4e-05. Besides, the figures for the “peptide microarray binding signal” value in assay [4] (setting [5]) and in assay [4] (setting [6]) were 0.000574 ± 2.6e-05 and 0.0011 ± 1.1e-05, respectively.
As for PATGGVKKPHRYR [H3 30-42 P A T G G V K Kme3 P H R Y R], the “peptide microarray binding signal” value is 0.00621 ± 0.00029 in assay [1] (peptide region: H3 30-42, peptide modifications: H3K37me3, binder concentration: 50 nM); 0.00781 ± 0.00023 in assay [1] (peptide region: H3 30-42, peptide modifications: H3K37me3, binder concentration: 500 nM); 0.00949 ± 0.00038 in assay [2] (peptide region: H3 30-42, peptide modifications: H3K37me3, binder concentration: 10 nM); 0.0356 ± 0.036 in assay [2] (peptide region: H3 30-42, peptide modifications: H3K37me3, binder concentration: 100 nM); 0.00183 ± 9e-05 in assay [3] (setting [7]); 0.00234 ± 4.2e-05 in assay [3] (setting [8]). In addition, the “peptide microarray binding signal” value in assay [4] (setting [7]) was found to be 0.00216 ± 0.00026; in assay [4] (setting [8]), 0.00185 ± 5.2e-05.
Consider EIRRYQKSTELLI [H3 50-62 E I R R Y Q Kme2 S Tph E L L I], for which the “peptide microarray binding signal” value was found to be 0.00116 ± 2.9e-05 in assay [1] (peptide region: H3 50-62, peptide modifications: H3K56me2 H3T58ph, binder concentration: 50 nM); 0.00181 ± 4.2e-05 in assay [1] (peptide region: H3 50-62, peptide modifications: H3K56me2 H3T58ph, binder concentration: 500 nM); 0.00286 ± 0.00011 in assay [2] (peptide region: H3 50-62, peptide modifications: H3K56me2 H3T58ph, binder concentration: 10 nM); 0.000992 ± 1.1e-05 in assay [2] (peptide region: H3 50-62, peptide modifications: H3K56me2 H3T58ph, binder concentration: 100 nM); 0.000415 ± 1.5e-05 in assay [3] (setting [9]); 0.000456 ± 4.9e-06 in assay [3] (setting [10]). Besides, the “peptide microarray binding signal” value stood at 0.00199 ± 0.00011 in assay [4] (setting [9]) and 0.000923 ± 1.9e-05 in assay [4] (setting [10]).
On to PATGGVKKPHRYR [H3 30-42 P A T G G V K Kme P H R Y R], for which the “peptide microarray binding signal” value is 0.0106 ± 0.00056 in assay [1] (peptide region: H3 30-42, peptide modifications: H3K37me1, binder concentration: 50 nM); 0.0245 ± 0.0059 in assay [1] (peptide region: H3 30-42, peptide modifications: H3K37me1, binder concentration: 500 nM); 0.0491 ± 0.0011 in assay [2] (peptide region: H3 30-42, peptide modifications: H3K37me1, binder concentration: 10 nM); 0.0698 ± 0.0049 in assay [2] (peptide region: H3 30-42, peptide modifications: H3K37me1, binder concentration: 100 nM); 0.0068 ± 0.00068 in assay [3] (setting [11]); 0.00765 ± 0.00036 in assay [3] (setting [12]). The “peptide microarray binding signal” value amounted to 0.00234 ± 4.8e-05 in assay [4] (setting [11]) and 0.00225 ± 5.4e-05 in assay [4] (setting [12]).
As for PATGGVKKPHRYR [H3 30-42 P A T G G V K Kac P H R Y R], the “peptide microarray binding signal” value in assay [1] (peptide region: H3 30-42, peptide modifications: H3K37ac, binder concentration: 50 nM) amounted to 0.00991 ± 0.00064; in assay [1] (peptide region: H3 30-42, peptide modifications: H3K37ac, binder concentration: 500 nM), 0.0214 ± 0.0021; in assay [2] (peptide region: H3 30-42, peptide modifications: H3K37ac, binder concentration: 10 nM), 0.0263 ± 0.00079; in assay [2] (peptide region: H3 30-42, peptide modifications: H3K37ac, binder concentration: 100 nM), 0.0376 ± 0.0021; in assay [3] (setting [13]) it was 0.0146 ± 0.0013; in assay [3] (setting [14]) it was 0.014 ± 0.00079. For the same molecule, the “peptide microarray binding signal” value in assay [4] (setting [13]) turned out to be 0.0131 ± 0.00032; in assay [4] (setting [14]) it was 0.00663 ± 0.00069.

Values taken from the supplement of paper PMC4022240.
